Experimental data: the supplement of paper PMC10849652
Of roughly 8,800 targets only a part is listed; those with a hit were picked by preference. About 0.5% of all pairs of compound and target were hits. A number with no mark means an inactive call.

Columns and labels:
Experiment in all cases: log2 fold change, soluble protein after heating vs DMSO (PISA); higher = thermal stabilisation; K562 lysate, 10 uM; active = over 0.2 and 3.5 SD of the protein, either way, in both replicates (recomputed)
[1] = compound: C1=CC=C(C=C1)[C@H](COC2=CC3=C(C=C2)NC(=O)N3)NC(=O)C4=CC=CN(C4=O)CC5=CC(=C(C=C5)F)F
Outline: (§1)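 Dounce homogenisation of K562 pellets in PBS pH 7.4 with 1 mM MgCl2 produced a crude extract, used at 1 mg/mL protein. Exposure to 10 μM compound lasted 30 min, and aliquots were then heated for 3 min across 48°C-58°C, pooled and brought to 0.5% NP-40 at 4°C. The supernatant after 21,000xg for 90 min was quantified by TMTpro 16plex LC-MS/MS with channel sums equalised. Duplicate values are given as log-two fold change in thermal stability relative to solvent controls.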

[2] = compound: CC1=C(SC2=C1C(=N[C@H](C3=NN=C(N32)C)CC(=O)N)C4=CC=C(C=C4)Cl)C
Outline: as §1

[3] = compound: Cc1sc2c(c1C)C(c1ccc(Cl)cc1)=N[C@@H](CC(=O)OC(C)(C)C)c1nnc(C)n1-2
Outline: as §1

[4] = compound: c1ccc([C@@H]2C[C@H]2NC2CCNCC2)cc1
Outline: as §1

[5] = compound: CC1=C2C(=CC=C1)N=C(N(C2=O)C3=CC=CC=C3C)CN4C=NC5=C(N=CN=C54)N
Outline: as §1

RALGAPB isoform 3 (UniProt Q86X10)
UniProt Q86X10, sequence (Q86X10 whole entry, looked up): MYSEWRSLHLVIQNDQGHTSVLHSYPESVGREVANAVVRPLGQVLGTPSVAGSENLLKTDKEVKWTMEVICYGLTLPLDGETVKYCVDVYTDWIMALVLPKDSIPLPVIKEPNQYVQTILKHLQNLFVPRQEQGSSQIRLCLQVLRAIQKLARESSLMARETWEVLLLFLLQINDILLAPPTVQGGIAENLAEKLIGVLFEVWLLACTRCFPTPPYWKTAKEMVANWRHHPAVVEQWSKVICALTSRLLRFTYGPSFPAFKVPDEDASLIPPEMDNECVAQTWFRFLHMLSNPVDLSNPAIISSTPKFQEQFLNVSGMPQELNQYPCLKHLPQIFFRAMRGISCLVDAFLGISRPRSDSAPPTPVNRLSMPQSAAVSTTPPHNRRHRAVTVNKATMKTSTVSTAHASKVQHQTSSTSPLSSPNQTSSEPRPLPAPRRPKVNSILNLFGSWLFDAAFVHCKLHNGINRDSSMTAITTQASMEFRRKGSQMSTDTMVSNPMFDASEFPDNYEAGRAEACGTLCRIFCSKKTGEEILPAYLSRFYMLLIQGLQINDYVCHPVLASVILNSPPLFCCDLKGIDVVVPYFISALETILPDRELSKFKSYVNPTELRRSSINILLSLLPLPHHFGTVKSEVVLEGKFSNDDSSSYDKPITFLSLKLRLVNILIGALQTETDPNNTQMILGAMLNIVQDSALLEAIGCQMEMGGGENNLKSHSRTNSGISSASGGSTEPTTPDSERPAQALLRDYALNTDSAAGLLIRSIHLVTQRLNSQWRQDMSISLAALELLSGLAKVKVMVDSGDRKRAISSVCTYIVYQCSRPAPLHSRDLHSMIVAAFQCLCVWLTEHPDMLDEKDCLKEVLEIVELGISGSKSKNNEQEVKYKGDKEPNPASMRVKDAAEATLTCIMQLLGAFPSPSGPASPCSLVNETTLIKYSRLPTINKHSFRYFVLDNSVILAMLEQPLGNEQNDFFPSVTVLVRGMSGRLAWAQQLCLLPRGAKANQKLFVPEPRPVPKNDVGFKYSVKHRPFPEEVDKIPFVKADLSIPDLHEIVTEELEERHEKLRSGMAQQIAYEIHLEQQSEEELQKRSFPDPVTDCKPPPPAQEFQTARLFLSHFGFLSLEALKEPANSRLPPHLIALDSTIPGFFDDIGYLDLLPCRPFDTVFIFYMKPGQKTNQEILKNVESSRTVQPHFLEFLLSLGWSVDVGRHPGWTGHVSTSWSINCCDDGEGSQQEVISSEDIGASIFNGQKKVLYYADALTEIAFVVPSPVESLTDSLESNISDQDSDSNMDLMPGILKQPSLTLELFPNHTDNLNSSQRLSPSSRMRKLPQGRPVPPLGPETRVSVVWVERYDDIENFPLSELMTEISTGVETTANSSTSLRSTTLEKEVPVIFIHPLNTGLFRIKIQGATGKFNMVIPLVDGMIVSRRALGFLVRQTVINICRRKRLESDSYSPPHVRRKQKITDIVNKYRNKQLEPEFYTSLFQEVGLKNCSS
log2 fold change [1]: 0.107 | log2 fold change [2]: 0.05 | log2 fold change [3]: 0.189 | log2 fold change [4]: 0.153

RXRA (UniProt P19793)
UniProt P19793, sequence (P19793 whole entry, looked up): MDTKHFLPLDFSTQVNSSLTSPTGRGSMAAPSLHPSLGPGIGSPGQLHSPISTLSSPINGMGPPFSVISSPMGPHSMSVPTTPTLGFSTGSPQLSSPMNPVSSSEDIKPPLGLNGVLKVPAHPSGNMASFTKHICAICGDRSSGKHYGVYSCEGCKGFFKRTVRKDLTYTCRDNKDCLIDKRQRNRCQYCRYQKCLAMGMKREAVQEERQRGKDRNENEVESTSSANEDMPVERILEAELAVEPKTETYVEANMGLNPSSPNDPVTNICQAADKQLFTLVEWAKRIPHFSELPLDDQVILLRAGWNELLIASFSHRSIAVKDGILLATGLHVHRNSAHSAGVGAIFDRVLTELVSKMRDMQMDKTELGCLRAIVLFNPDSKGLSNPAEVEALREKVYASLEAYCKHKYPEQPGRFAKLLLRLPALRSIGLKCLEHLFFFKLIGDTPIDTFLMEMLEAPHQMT
log2 fold change [3]: 0.167 | log2 fold change [4]: -0.149

RPS6KA5 (UniProt O75582)
UniProt O75582, sequence (O75582 whole entry, looked up): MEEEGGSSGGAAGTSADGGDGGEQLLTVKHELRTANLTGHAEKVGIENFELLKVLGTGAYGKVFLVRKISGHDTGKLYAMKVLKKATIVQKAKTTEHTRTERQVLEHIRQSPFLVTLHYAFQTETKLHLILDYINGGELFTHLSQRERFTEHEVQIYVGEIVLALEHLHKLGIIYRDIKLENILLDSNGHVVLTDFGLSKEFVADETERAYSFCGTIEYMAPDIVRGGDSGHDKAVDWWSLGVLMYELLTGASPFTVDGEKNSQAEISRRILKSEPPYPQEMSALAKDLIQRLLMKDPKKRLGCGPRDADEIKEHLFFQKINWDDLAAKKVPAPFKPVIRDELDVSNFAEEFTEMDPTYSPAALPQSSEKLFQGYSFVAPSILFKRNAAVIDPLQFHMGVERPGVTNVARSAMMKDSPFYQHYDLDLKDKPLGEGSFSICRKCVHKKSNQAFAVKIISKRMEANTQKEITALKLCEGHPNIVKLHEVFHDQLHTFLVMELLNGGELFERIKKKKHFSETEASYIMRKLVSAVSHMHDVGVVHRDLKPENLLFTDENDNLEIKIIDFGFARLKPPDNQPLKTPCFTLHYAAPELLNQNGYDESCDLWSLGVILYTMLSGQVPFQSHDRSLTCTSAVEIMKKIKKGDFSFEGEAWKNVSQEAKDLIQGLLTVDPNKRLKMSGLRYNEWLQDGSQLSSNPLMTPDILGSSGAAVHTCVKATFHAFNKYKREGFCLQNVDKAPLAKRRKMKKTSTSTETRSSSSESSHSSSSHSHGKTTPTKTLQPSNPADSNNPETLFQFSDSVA
log2 fold change [5]: -0.084 | log2 fold change [3]: -0.024 | log2 fold change [4]: -0.017

RUFY2 isoform 1 (UniProt Q8WXA3)
UniProt Q8WXA3, sequence (Q8WXA3 whole entry, looked up): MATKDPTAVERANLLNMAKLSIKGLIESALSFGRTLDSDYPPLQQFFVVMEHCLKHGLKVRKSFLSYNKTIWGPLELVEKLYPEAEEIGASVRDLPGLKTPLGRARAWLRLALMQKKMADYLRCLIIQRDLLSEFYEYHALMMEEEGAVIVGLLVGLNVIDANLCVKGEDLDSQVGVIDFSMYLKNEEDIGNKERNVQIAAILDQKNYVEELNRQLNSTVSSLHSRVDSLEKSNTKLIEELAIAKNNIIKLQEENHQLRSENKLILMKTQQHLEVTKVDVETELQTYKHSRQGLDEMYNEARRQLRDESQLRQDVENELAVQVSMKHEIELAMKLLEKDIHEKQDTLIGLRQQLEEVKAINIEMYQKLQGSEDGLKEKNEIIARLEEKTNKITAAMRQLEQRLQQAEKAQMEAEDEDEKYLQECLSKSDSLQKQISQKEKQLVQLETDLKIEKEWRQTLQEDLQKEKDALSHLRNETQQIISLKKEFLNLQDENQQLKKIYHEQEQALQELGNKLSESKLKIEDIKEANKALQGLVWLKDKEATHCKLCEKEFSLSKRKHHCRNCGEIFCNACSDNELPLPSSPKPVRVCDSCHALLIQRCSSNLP
log2 fold change [1]: -0.28 | log2 fold change [2]: -0.106 | log2 fold change [5]: -0.087 | log2 fold change [4]: -0.111

RALGAPB (UniProt Q86X10)
log2 fold change [1]: 0.029 | log2 fold change [2]: 0.023 | log2 fold change [5]: 0.085 | log2 fold change [3]: -0.026 | log2 fold change [4]: 0.006

RSU1 (UniProt Q15404)
UniProt Q15404, sequence (Q15404 whole entry, looked up): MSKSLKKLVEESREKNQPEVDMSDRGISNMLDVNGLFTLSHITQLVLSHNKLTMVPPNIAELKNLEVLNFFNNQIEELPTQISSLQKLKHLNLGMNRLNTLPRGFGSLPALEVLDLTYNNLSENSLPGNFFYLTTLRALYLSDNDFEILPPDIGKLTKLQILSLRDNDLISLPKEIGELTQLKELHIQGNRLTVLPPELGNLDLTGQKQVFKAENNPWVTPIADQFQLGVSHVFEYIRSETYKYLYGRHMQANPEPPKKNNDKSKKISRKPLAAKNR
log2 fold change [1]: 0.056 | log2 fold change [2]: 0.004 | log2 fold change [5]: -0.004 | log2 fold change [3]: -0.017 | log2 fold change [4]: 0.157

RAD54L (UniProt Q92698)
UniProt Q92698, sequence (Q92698 whole entry, looked up): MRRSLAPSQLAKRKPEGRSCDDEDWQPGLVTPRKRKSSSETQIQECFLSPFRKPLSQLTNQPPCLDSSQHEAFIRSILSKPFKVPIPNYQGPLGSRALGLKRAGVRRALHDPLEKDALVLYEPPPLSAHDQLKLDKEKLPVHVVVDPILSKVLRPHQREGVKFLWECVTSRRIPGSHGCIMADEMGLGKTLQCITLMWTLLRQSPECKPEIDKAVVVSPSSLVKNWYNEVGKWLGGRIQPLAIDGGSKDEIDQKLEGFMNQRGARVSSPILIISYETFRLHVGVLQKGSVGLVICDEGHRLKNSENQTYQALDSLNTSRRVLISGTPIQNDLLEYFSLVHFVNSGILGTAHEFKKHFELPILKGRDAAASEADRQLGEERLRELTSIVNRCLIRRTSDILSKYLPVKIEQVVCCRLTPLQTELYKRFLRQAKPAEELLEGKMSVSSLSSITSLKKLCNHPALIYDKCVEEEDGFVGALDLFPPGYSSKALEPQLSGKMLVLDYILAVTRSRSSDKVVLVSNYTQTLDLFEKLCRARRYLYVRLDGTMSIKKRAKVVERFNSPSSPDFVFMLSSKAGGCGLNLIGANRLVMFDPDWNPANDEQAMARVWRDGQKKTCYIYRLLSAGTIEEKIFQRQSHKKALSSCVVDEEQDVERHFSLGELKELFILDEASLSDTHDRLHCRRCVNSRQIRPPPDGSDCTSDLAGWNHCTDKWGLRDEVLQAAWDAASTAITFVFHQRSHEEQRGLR
log2 fold change [1]: -0.013 | log2 fold change [2]: -0.031 | log2 fold change [3]: -0.299 | log2 fold change [4]: -1.06 (active)

RYR1 (UniProt P21817)
log2 fold change [1]: -0.011 | log2 fold change [2]: -0.028 | log2 fold change [3]: -0.093 | log2 fold change [4]: -0.055

RBM8A (UniProt Q9Y5S9)
log2 fold change [1]: 0.066 | log2 fold change [2]: 0.01 | log2 fold change [5]: -0.061 | log2 fold change [3]: 0.084 | log2 fold change [4]: 0.171

RBM45 (UniProt Q8IUH3)
log2 fold change [4]: -0.026

RHBDD1 (UniProt Q8TEB9)
UniProt Q8TEB9, sequence (Q8TEB9 whole entry, looked up): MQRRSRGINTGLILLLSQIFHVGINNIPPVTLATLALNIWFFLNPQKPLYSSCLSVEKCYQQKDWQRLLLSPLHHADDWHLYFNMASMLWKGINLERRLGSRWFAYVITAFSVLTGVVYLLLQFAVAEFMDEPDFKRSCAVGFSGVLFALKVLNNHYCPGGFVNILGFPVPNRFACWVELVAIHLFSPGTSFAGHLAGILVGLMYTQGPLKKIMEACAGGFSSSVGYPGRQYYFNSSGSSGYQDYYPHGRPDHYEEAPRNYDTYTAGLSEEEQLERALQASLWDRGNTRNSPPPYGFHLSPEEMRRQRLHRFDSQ
log2 fold change [1]: -0.032 | log2 fold change [2]: 0.058 | log2 fold change [5]: -0.117 | log2 fold change [4]: 0.039

S100A6 (UniProt P06703)
log2 fold change [5]: -0.084 | log2 fold change [3]: -0.1 | log2 fold change [4]: 0.104
